Test results: the supplement of paper PMC11732987, “Enantioselective OTUD7B fragment discovery through chemoproteomics screening and high-throughput optimisation” (Communications Chemistry, 2025)

Experiments:
Assay in all cases: log2 ratio of Biotin-Ahx-Ub-VS probe labelling (fragment/DMSO); higher = less target engagement (more negative = stronger competition), active = hit call of the paper (q ≤ 0.05, log2 ratio ≤ -1)
Conditions in all cases: compound concentration: 200 uM; treatment time: 3 h
USP34 = USP34 (UniProt Q70CQ2)
Sequence of USP34 (Q70CQ2 whole entry, the tested form may be a part): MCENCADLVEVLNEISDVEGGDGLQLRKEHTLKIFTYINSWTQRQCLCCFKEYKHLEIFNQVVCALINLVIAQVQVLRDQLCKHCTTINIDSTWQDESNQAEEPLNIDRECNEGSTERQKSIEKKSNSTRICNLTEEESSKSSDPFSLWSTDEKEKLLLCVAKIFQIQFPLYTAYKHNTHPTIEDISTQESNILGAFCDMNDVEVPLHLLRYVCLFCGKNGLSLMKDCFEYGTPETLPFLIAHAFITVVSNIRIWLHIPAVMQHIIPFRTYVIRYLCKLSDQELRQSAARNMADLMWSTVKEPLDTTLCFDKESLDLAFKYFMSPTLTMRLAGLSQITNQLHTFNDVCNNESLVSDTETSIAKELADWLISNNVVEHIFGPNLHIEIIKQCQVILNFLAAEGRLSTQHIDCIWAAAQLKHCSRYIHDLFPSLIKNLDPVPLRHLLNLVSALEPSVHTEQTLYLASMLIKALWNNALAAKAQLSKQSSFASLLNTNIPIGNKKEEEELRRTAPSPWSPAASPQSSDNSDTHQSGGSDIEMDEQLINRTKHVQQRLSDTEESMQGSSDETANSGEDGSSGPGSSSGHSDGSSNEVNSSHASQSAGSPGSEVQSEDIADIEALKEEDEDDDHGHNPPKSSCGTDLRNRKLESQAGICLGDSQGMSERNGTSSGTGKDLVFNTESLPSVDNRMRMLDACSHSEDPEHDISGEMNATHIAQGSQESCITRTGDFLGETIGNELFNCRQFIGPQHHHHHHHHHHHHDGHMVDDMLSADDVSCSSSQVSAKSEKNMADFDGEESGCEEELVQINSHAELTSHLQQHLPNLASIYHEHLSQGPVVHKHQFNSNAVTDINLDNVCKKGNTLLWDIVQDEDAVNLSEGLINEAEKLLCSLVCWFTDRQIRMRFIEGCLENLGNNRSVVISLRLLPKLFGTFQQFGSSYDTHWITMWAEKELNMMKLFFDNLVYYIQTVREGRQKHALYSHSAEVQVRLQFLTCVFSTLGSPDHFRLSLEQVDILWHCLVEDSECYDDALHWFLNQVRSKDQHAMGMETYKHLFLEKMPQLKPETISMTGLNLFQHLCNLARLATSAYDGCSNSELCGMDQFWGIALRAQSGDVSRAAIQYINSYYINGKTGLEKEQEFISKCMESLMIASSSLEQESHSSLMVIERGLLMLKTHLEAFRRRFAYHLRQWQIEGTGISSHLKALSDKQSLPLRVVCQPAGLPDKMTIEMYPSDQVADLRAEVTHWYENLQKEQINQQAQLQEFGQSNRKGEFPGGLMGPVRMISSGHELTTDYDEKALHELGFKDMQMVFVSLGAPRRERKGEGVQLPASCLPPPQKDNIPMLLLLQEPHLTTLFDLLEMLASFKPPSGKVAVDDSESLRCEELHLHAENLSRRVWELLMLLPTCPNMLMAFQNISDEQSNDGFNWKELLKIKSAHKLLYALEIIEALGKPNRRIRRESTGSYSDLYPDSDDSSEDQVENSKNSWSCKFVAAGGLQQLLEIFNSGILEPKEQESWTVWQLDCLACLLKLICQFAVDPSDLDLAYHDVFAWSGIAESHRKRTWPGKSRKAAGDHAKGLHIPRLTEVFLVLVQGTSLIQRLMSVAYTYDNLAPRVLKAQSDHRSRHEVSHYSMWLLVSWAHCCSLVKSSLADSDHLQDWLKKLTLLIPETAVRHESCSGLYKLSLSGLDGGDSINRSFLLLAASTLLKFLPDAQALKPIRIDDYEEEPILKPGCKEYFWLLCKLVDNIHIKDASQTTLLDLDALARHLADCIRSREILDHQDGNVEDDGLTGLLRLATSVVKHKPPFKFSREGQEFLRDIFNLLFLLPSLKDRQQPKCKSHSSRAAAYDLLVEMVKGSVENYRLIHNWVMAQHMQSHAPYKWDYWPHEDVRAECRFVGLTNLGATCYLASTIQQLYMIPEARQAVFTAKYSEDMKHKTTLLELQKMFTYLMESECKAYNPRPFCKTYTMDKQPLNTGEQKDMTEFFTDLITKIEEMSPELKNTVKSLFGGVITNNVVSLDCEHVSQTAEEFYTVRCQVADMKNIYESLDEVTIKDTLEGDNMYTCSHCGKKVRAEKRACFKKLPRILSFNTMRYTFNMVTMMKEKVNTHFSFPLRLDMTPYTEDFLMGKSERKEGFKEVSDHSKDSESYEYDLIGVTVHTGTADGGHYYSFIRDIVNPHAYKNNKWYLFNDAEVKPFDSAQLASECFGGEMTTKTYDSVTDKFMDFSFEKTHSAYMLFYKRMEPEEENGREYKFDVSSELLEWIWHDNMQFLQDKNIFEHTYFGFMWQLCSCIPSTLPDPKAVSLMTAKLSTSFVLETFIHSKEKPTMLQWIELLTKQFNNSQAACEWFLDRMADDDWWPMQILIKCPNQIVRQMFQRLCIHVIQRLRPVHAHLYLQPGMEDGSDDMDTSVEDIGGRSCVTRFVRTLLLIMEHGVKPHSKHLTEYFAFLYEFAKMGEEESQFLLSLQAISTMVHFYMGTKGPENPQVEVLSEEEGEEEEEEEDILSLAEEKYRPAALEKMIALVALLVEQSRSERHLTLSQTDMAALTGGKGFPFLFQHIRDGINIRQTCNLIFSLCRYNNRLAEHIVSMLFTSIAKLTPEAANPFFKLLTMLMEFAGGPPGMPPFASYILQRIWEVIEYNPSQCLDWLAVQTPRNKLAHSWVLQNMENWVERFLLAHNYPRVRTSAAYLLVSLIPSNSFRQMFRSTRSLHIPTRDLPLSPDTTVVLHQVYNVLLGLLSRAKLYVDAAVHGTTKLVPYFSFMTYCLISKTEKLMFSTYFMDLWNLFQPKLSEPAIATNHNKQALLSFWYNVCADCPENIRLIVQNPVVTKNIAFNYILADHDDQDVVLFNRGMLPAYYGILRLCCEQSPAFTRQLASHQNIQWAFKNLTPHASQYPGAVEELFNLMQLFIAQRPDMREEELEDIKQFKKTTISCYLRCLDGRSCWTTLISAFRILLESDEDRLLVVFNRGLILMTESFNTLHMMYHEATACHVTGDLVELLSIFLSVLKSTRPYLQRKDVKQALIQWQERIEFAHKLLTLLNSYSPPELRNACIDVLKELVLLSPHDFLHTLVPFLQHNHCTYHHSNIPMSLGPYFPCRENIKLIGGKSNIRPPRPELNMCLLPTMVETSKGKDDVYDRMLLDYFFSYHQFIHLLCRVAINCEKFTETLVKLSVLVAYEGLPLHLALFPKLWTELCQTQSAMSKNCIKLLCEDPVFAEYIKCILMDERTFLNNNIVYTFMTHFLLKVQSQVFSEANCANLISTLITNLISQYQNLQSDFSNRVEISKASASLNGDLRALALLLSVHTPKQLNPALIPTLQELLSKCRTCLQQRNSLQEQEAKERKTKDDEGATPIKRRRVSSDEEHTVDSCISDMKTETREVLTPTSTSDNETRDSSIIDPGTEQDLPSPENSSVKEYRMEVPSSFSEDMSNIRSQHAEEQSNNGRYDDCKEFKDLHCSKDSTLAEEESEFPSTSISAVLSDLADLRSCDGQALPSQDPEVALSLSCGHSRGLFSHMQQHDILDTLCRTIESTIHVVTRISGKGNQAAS
In short: (§1)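 Average log2 ratios of fragment over vehicle were obtained by unpaired t-test from global-median-normalised Spectronaut label-free quantities. Proteins with ≥2 unique peptides were included. HEK293T lysate (495 µg per sample) was treated in triplicate with fragment at 200 µM or vehicle for 3 h, then with Biotin-Ahx-Ub-VS at 0.5 µM final for 1 h, and labelled DUBs were NeutrAvidin-enriched and run by diaPASEF LC-MS/MS.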

USP36 = target: T1, USP36 (UniProt Q9P275)
T1 sequence (whole entry): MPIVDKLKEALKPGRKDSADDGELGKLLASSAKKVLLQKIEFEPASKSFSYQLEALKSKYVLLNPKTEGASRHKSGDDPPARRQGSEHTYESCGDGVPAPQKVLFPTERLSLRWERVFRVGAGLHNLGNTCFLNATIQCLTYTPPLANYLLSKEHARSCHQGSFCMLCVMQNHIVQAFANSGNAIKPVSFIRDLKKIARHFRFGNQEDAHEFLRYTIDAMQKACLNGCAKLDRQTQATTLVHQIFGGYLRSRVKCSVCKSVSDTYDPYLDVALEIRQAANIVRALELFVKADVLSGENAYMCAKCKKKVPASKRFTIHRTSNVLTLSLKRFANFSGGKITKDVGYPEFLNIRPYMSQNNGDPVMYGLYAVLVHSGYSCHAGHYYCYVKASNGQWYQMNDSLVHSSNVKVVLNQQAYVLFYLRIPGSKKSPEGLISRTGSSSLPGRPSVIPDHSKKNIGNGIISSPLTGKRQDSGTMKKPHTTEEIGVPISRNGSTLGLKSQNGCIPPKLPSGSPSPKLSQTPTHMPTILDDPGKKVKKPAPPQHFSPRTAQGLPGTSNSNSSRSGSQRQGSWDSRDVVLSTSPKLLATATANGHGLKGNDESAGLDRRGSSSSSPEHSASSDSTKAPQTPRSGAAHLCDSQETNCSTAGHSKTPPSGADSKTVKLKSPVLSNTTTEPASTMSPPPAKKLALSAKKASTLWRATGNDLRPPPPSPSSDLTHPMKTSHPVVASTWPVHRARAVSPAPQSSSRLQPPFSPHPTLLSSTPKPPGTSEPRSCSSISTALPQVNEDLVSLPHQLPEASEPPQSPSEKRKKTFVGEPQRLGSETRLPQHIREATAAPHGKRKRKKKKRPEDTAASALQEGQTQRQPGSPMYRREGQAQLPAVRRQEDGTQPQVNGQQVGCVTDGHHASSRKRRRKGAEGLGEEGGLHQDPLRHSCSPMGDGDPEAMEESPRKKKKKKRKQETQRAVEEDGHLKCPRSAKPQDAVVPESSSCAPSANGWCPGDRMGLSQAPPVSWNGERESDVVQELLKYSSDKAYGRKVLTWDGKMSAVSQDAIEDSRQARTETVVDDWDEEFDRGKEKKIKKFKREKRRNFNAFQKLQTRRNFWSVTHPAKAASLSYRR
In short: as §1

USP38 = target: T2, USP38 (UniProt Q8NB14)
T2 sequence (whole entry): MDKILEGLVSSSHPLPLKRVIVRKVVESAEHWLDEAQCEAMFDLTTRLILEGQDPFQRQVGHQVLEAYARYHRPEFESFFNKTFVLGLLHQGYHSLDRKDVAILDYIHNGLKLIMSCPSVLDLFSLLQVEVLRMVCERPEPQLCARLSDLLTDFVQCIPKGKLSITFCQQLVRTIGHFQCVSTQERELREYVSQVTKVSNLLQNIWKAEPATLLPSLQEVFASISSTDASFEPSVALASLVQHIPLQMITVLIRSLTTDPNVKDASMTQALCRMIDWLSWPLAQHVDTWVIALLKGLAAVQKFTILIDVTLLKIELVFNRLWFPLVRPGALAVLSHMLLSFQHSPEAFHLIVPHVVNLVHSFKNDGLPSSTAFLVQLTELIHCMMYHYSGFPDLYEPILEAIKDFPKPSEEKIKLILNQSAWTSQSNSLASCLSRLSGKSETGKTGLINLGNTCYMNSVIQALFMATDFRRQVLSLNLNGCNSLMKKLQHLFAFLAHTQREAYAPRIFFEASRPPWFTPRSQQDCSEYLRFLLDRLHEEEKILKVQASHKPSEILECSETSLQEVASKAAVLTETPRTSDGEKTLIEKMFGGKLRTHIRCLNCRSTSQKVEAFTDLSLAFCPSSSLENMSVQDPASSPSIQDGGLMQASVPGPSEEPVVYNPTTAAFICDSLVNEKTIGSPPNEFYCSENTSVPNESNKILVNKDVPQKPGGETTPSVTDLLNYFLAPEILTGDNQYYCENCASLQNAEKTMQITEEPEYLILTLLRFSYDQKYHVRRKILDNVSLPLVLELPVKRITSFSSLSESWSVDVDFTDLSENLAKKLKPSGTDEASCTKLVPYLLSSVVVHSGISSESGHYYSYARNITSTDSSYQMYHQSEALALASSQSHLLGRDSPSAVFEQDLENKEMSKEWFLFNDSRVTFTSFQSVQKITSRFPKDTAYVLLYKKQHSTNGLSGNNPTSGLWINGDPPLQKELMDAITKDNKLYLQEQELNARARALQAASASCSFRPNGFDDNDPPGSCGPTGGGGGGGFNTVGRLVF
In short: as §1

USP39 = target: T3, USP39 (UniProt Q53GS9)
T3 sequence (whole entry): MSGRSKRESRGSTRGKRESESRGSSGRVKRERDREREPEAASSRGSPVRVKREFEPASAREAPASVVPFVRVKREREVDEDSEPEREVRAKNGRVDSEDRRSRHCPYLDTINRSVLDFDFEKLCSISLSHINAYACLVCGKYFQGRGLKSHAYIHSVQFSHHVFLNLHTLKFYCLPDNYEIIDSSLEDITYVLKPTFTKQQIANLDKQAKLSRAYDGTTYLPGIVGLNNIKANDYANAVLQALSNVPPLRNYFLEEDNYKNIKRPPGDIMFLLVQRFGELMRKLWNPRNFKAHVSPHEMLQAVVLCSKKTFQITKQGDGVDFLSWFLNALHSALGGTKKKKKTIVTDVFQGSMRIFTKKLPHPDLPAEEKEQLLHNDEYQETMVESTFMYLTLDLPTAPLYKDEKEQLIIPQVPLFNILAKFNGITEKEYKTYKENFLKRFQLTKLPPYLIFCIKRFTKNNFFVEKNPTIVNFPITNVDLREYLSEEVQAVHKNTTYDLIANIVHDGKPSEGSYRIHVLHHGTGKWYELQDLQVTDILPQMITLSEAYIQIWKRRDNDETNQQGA
In short: as §1

USP4 = target: T4, USP4 (UniProt Q13107)
T4 sequence (whole entry): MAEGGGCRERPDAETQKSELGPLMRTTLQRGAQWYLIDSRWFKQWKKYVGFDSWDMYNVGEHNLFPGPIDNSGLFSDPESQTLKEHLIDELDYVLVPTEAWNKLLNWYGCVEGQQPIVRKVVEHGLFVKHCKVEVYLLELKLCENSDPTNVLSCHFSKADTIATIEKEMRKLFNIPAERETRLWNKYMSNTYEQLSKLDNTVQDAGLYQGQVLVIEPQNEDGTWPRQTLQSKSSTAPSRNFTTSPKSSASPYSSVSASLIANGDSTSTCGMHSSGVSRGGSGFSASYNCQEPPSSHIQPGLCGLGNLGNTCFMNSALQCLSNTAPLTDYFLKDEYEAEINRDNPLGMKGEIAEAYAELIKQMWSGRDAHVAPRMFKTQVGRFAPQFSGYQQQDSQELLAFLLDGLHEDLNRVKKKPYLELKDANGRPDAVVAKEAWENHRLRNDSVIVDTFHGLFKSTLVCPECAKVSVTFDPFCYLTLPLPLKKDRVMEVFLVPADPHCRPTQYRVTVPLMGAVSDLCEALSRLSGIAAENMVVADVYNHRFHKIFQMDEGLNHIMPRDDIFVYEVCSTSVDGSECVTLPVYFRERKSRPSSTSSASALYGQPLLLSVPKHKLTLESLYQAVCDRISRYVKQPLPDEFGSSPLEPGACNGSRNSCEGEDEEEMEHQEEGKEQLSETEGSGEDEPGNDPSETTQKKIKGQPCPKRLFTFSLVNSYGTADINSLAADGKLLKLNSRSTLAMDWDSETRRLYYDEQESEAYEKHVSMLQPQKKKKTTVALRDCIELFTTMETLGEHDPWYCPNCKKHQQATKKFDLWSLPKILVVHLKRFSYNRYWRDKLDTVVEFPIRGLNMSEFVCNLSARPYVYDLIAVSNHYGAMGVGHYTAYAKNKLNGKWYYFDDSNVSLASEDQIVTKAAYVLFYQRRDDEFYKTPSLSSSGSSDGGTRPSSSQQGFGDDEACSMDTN
In short: as §1

Measured: log2 ratio of Biotin-Ahx-Ub-VS probe labelling

Cc1nnc(C(NC(=O)CCl)c2ccccc2)n1C (stereo not given)
inactive: USP34 0.334 | USP36 0.114 | USP38 0.538 | USP39 0.132 | USP4 0.55
